Screening data deposited in PubChem by SRMLSC.
Compounds with a hit are over-represented: about 6.5% of the library has one in this group of screens.
NADH coupling = inhibitors of enzymes used to reach an NAD/NADH endpoint. coupled PK/LDH NADH assays, four targets. IC50, µM (doses to about 10 µM), inactives show at the top dose inhibition. 0.02% of 65,000 active;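 active = single-dose screening hits from any of four coupled enzyme assays that gave an IC50 when retested across doses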;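 note: the DPM-DC format reads NADH fluorescence rather than 340 nm absorbance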
Spn DPM-DC inh = blocks S. pneumoniae diphosphomevalonate decarboxylase; calls only at 10 µM; purified DPM-DC, PK/LDH coupled NADH fluorescence; 0.49% of 65,000 active; AID 556;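 active = the 320 compounds with the highest percent inhibition in the single-dose primary screen, excluding strongly autofluorescent ones, cut at about 32% in these data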;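 note: kinetic rate of NADH fluorescence loss reporting ADP formed by the decarboxylase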
MK inhibit = blocks S. pneumoniae mevalonate kinase | purified MK, PK/LDH-coupled NADH absorbance 340 nm | inhibition, % at 10 µM | 0.48% of 65,000 active;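 active = ranked among the strongest by inhibition in the single 10 µM screen, a fixed top-ranked set picked for dose follow-up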
PMK inhibit = blocks S. pneumoniae phosphomevalonate kinase; purified PMK, PK/LDH-coupled NADH absorbance 340 nm; inhibition, % at 10 µM; 0.49% of 65,000 active; AID 539;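 active = top-ranked compounds by inhibition in the single 10 µM screen, taking a fixed number of the strongest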;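 note: 0% = full reaction with DMSO carrier and 100% = background rate without enzyme reaction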
A340 absorber = compounds absorbing at 340 nm | AID 708 | 65,000 tested, under 10 active | compound absorbance at 340 nm, fold over control | fold change at 10 µM;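 active = at 10 µM dose, initial 340 nm absorbance at least 2 fold that of control wells; inactive = change under 2 fold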;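 note: initial absorbance extrapolated from kinetic A340 decline of NADH oxidation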
Autofluor 339 = intrinsic fluorescence of library compounds, ex339/em460 – biochemical, MLSMR library, data from DPM-DC assay, artefact control, profiling panel; compound autofluorescence, ex339/em460 nm, NADH buffer; stronger effect = higher value; 1 = no-compound wells, NADH background; fluorescence fold increase at 10 µM; 5.5% of 65,000 active; AID 709;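 active = at 10 µM, mean starting fluorescence two-fold or more over control wells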;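 note: signal is the first read of a kinetic run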
* hit, by the source's call; i = inactive; . = no result given; + = active, no number.

SMILES	NADH coupling	Spn DPM-DC inh	MK inhibit	PMK inhibit	A340 absorber	Autofluor 339
CC(C)OC(=O)c1c2nc3ccccc3nc2n2c1[nH]c(=O)c1ccccc12	3%	.	1	5	1	2.3*
O=C(NCc1ccc2c(c1)OCO2)C1CCCN(S(=O)(=O)c2cccnc2)C1 (configuration not stated)	2%	i	4	7	1	1
Cc1cc(=S)n(-c2ccccc2)n1C	5%	i	6	7	1	1.1
O=C(NCC1CCCO1)c1ccc(CS(=O)(=O)Cc2ccc(F)cc2)o1 (configuration not stated)	6%	i	8	10	0.99	1.1
CCn1c(SC(=O)NC2CCCCC2)nnc1-c1cccs1	18%	.	11	25*	1	1.9
O=C1c2ccccc2NC(c2ccccc2)N1c1ccc(O)cc1 (configuration not stated)	9%	i	13	13	1.1	1.6
Cn1c(=O)c2c(nc(N3CCN(Cc4ccccc4)CC3)n2CCSc2ncccn2)n(C)c1=O	4%	i	3	10	1	1.1
CCOC(=O)c1c(C)[nH]c(C(=O)COC(=O)CSCC(=O)N(CC)CC)c1C	4%	i	0	13	1.1	1
COc1ccc(CCn2c(=N)c(C(=O)N3CCN(C)CC3)cc3c(=O)n4ccccc4nc32)cc1	9%	i	15	11	1.1	1.6
Cc1cc(N)n2ncc(-c3ccccc3)c2n1	7%	i	7	0	1.2	1.7
Cc1ccc2oc(=O)c3cc(C(=O)NCCN4CCN(C)CC4)sc3c2c1	9%	.	9	9	1.2	2.2*
CCOC(=O)c1cc2c(=O)n3ccccc3nc2n(CC2CCCO2)c1=NC(C)=O (configuration not stated)	9%	i	10	12	1	2*
C=CCn1c(SCC(=O)Nc2c(C)cccc2C)nnc1-c1cnccn1	5%	i	7	7	1	1.1
COc1ccc(-n2ncc3c(N4CCC(C(N)=O)CC4)ncnc32)cc1	4%	i	7	5	0.99	1.1
COc1ccc(CN2C(=O)c3ccccc3C2C(=O)NC2CCCC2)c(OC)c1 (configuration not stated)	3%	i	1	25*	0.96	1
Cc1cccc(N2CCN(C(=O)n3ccnc3)CC2)c1C	2%	i	0	5	1	1.1
CC(=O)N1CCC2(CC1)CC(=O)c1cc(OCC(=O)NCc3ccc(C)cc3)ccc1O2	3%	.	0	12	1	3.5*
Cc1cc(-c2ccc(F)cc2)nc2cc(C(N)=O)nn12	8%	i	6	4	1	2.1*
Cc1ccccc1Cc1c(C)nc2c(C(=O)NCc3ccco3)cnn2c1C	7%	i	0	12	1.1	3.3*
Nn1c(CSc2nc3ccccc3o2)nnc1CSc1nc2ccccc2o1	3%	i	9	15	0.96	1
COC(=O)Nc1nnc(-c2ccccc2Cl)s1	7%	i	5	7	1	2.9*
COc1ccccc1Oc1coc2cc(O)ccc2c1=O	9%	.	0	17	1.1	4.8*
CCOC(=O)CC(=O)CSc1nnc2c(n1)[nH]c1ccccc12	11%	i	0	34*	1.2	1
CCCCn1c(SCC(=O)Nc2cccc(OC)c2)nc2ccc(N3CCOCC3)cc2c1=O	3%	i	3	2	1.1	3.1*
Cc1csc(C(C#N)C(=O)c2ccc(S(=O)(=O)N3CCCC3)cc2)n1 (configuration not stated)	8%	i	0	25*	1.1	0.99
SMILES	NADH coupling	Spn DPM-DC inh	MK inhibit	PMK inhibit	A340 absorber	Autofluor 339
CCC(C)c1ccc(O)c(NC(=O)c2cncc(Br)c2)c1 (configuration not stated)	3%	i	6	4	0.99	1
COc1ccc(-c2c3c(=O)n(C)c(=O)n(C)c3cn2-c2cc(OC)ccc2OC)cc1	12%	.	11	12	1	3.7*
CC(=O)N(CCc1ccccc1C)Cc1cc2cc3c(cc2[nH]c1=O)OCO3	4%	.	6	8	1.1	3*
CCCCCCNC(=O)C(C#N)c1nc2ccccc2nc1N1CCOCC1 (configuration not stated)	8%	i	8	13	1	1.6
Cc1nn(-c2ccc(C(=O)O)cc2)c(N)c1-c1ccccc1	6%	i	3	15	0.97	1.1
CCN(C)c1ccc(/C=N\n2nnnc2N)cc1	15%	i	9	10	1.1	2.5*
CCn1c(SCC(=O)N2CCN(c3ccc(F)cc3)CC2)nnc1-c1ccncc1	4%	i	11	0	0.93	1.1
COc1ccccc1-c1cc(C(=O)Nc2ccccc2SC)no1	15%	i	5	11	1	2.8*
CCOC(=O)C1=C(N)OC2=C(C(=O)CCC2)C1c1ccc(C)s1 (configuration not stated)	15%	i	1	37*	1	1.1
O=C(C1CC1)N1CCc2cc(S(=O)(=O)N(CCO)Cc3ccccc3)ccc21	2%	i	7	5	1	1.1
Cc1cc(NC(=O)c2cnn3c(C(F)F)cc(-c4ccccc4)nc23)no1	1%	i	0	0	1.1	1.2
CCOC(=O)c1oc2nc(C(C)C)c3c(c2c1N)CCC3	10%	.	7	13	1.1	3.8*
CCCCNC(=O)COC(=O)c1cc2c(C)nn(-c3ccccc3)c2s1	13%	i	8	17	1	2.5*
O=C1CC(C2CCCO2)C(=O)N1Cc1ccccc1 (configuration not stated)	2%	i	11	0	0.97	1
c1ccc2c(c1)NC(c1ccncc1)n1c-2nc2ccccc21 (configuration not stated)	5%	i	6	2	1.1	1.5
CCOC(=O)c1oc2nc(C(C)C)c3c(c2c1N)CC(C)(C)OC3	8%	.	4	11	1.1	3.8*
COC(=O)Cn1c(=NC(=O)CSCC(=O)NC2CCCCC2)sc2cc(OC)ccc21	6%	.	7	5	1.2	2.1*
N#Cc1ccc(N2CCN(C(=O)c3cccc(F)c3)CC2)c(F)c1	4%	i	6	5	1	1.1
C=CCn1c(COc2ccccc2)nnc1SCC(=O)O	7%	i	7	13	0.98	1.1
CCCCOc1ccccc1C1C(C(=O)OC)=CN(CC)C=C1C(=O)OC	7%	.	10	3	1.1	2.2*
Cc1cccc2cc(C#N)c(NCCNS(=O)(=O)c3ccc4c(c3)OCCO4)nc12	8%	i	4	10	1	2.1*
CCOC(=O)c1ccc(NC(=O)c2ccc3c(c2)OCO3)cc1	2%	i	3	4	1.1	1.1
